Assay results: the supplement of paper PMC9950053
Counter-ions that a name gives are not always drawn.

system: Danio rerio larvae (5 dpf); test: habituation (activity change first vs second 5 min of 1-s interval sound, period 17) minus DMSO control (percentage points); higher = larger habituation measure than DMSO larvae; details: 10 µM; exposure time: 3 h pre-incubation + 3 h imaging
Method in brief: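 At 28.5 °C, 5 dpf wild-type zebrafish larvae were treated with compounds (10 µM final) for 3 h ahead of and 3 h during imaging at one frame every 6 s. Tracks came from Z-LaP Tracker, discarding detections under 0.5 probability and any larva moving under 1% of the time. Each behavioural value is the difference, in percentage points, between the treated group mean and the control mean, with 48 larvae per group and 844 in the control.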

Row | Compound | habituation
1 | COCCCOc1cc(C[C@@H](C[C@H](N)[C@@H](O)C[C@H](C(=O)NCC(C)(C)C(N)=O)C(C)C)C(C)C)ccc1OC [Aliskiren hemifumarate] | 8.44
2 | CCCCCOC(=O)Nc1nc(=O)n([C@@H]2O[C@H](C)[C@@H](O)[C@H]2O)cc1F [Capecitabine] | -3.27
3 | CN1CCC[C@@H]1Cc1c[nH]c2ccc(CCS(=O)(=O)c3ccccc3)cc12 [Eletriptan hydrobromide] | 7.41
4 | C[C@H]1C[C@@H]2[C@H]([C@@H](O)C[C@@]3(C)[C@H]2CC[C@]3(O)C(=O)CO)[C@@]2(C)C=CC(=O)C=C12 [Methylprednisolone] | 0.909
5 | Clc1ccccc1C(c1ccccc1)(c1ccccc1)n1ccnc1 [Clotrimazole] | -2.1
6 | CC(C)Nc1cccnc1N1CCN(C(=O)c2cc3cc(NS(C)(=O)=O)ccc3[nH]2)CC1 [Delavirdine mesylate] | -5.18
7 | Cn1nnc2c(C(N)=O)ncn2c1=O [Temozolomide] | 4.81
8 | Nc1nc2[nH]cc(CCc3ccc(C(=O)N[C@@H](CCC(=O)O)C(=O)O)cc3)c2c(=O)[nH]1 [Pemetrexed] | -1.84

system: Danio rerio larvae (5 dpf); test: combined optomotor response (time in upper well half, down vs up moving lines, periods 7-14) minus DMSO control (percentage points); higher = stronger optomotor response than DMSO larvae; details: 10 µM; exposure time: 3 h pre-incubation + 3 h imaging

Row | Compound | combined optomotor response
9 | COCCCOc1cc(C[C@@H](C[C@H](N)[C@@H](O)C[C@H](C(=O)NCC(C)(C)C(N)=O)C(C)C)C(C)C)ccc1OC [Aliskiren hemifumarate] | 1.73
10 | NS(=O)(=O)Cc1noc2ccccc12 [Zonisamide] | 7
11 | CCCCCOC(=O)Nc1nc(=O)n([C@@H]2O[C@H](C)[C@@H](O)[C@H]2O)cc1F [Capecitabine] | 4.98
12 | CN1CCC[C@@H]1Cc1c[nH]c2ccc(CCS(=O)(=O)c3ccccc3)cc12 [Eletriptan hydrobromide] | -0.376
13 | Cc1ccc(-c2cc(C(F)(F)F)nn2-c2ccc(S(N)(=O)=O)cc2)cc1 [Celecoxib] | 0.0816
14 | CCOC(=O)c1ncn2c1CN(C)C(=O)c1cc(F)ccc1-2 [Flumazenil] | 3.13
15 | Cc1ccsc1C(=CCCN1CCC[C@@H](C(=O)O)C1)c1sccc1C [Tiagabine hydrochloride] | 8.29
16 | CC1(C)O[C@@H]2[C@@H](CO[C@@]3(COS(N)(=O)=O)OC(C)(C)O[C@@H]23)O1 [Topiramate] | -3.96
17 | CN(CCOc1ccc(CC2SC(=O)NC2=O)cc1)c1ccccn1 (stereo unspecified) [Rosiglitazone] | 3.93
18 | CCOc1nc2cccc(C(=O)O)c2n1Cc1ccc(-c2ccccc2-c2nnn[nH]2)cc1 [Candesartan] | 7.2
19 | O=C(c1ccc(OCCN2CCCCC2)cc1)c1c(-c2ccc(O)cc2)sc2cc(O)ccc12 [Raloxifene hydrochloride] | -1.27
20 | C[C@H]1C[C@@H]2[C@H]([C@@H](O)C[C@@]3(C)[C@H]2CC[C@]3(O)C(=O)CO)[C@@]2(C)C=CC(=O)C=C12 [Methylprednisolone] | 8.85
21 | O=C(O)CCCc1ccccc1 [Sodium 4-Phenylbutyrate] | 4.62
22 | C[C@]12CCC(=O)C=C1CC[C@@H]1[C@@H]2[C@@H](O)C[C@@]2(C)[C@H]1CC[C@]2(O)C(=O)CO [Hydrocortisone] | 4.58
23 | Clc1ccccc1C(c1ccccc1)(c1ccccc1)n1ccnc1 [Clotrimazole] | -7.18
24 | C[C@@H](O[C@H]1OCCN(Cc2n[nH]c(=O)[nH]2)[C@H]1c1ccc(F)cc1)c1cc(C(F)(F)F)cc(C(F)(F)F)c1 [Aprepitant] | 4.63
25 | CC(=O)Oc1ccccc1C(=O)O [Aspirin] | -1.47

Row | Compound | combined optomotor response
26 | CC(C)Nc1cccnc1N1CCN(C(=O)c2cc3cc(NS(C)(=O)=O)ccc3[nH]2)CC1 [Delavirdine mesylate] | -0.694
27 | CCN(Cc1ccncc1)C(=O)C(CO)c1ccccc1 (stereo unspecified) [Tropicamide] | 0.19
28 | COc1cccc2c1C(=O)c1c(O)c3c(c(O)c1C2=O)C[C@@](O)(C(=O)CO)C[C@@H]3O[C@H]1C[C@H](N)[C@H](O)[C@H](C)O1 [Doxorubicin hydrochloride] | -1.96
29 | CC(=O)O[C@H]1C(=O)[C@@]2(C)[C@H]([C@H](OC(=O)c3ccccc3)[C@]3(O)C[C@H](OC(=O)[C@H](O)[C@@H](NC(=O)c4ccccc4)c4ccccc4)C(C)=C1C3(C)C)[C@]1(OC(C)=O)CO[C@@H]1C[C@@H]2O [Taxol] | -0.695
30 | Cc1c(-c2ccc(O)cc2)n(Cc2ccc(OCCN3CCCCCC3)cc2)c2ccc(O)cc12 [Bazedoxifene acetate] | -0.163
31 | Cc1cn([C@H]2C=C[C@@H](CO)O2)c(=O)[nH]c1=O [Stavudine] | 7.54
32 | Clc1ccc(COC(Cn2ccnc2)c2ccc(Cl)cc2Cl)c(Cl)c1 (stereo unspecified) [Miconazole nitrate] | -12.3
33 | CCCN(CCc1cccs1)[C@H]1CCc2c(O)cccc2C1 [Rotigotine hydrochloride] | -12.7
34 | Cn1nnc2c(C(N)=O)ncn2c1=O [Temozolomide] | 5.41
35 | COc1ccc(Cl)cc1C(=O)NCCc1ccc(S(=O)(=O)NC(=O)NC2CCCCC2)cc1 [Glibenclamide] | 1.3
36 | Cc1cc(C2CCCCC2)n(O)c(=O)c1 [Ciclopirox] | 5.45
37 | CCCN(CCC)S(=O)(=O)c1ccc(C(=O)O)cc1 [Probenecid] | 4.87
38 | Nc1nc2[nH]cc(CCc3ccc(C(=O)N[C@@H](CCC(=O)O)C(=O)O)cc3)c2c(=O)[nH]1 [Pemetrexed] | 1.31
39 | Brc1c(NC2=NCCN2)ccc2nccnc12 | 5.01
40 | CCc1ccc(CCOc2ccc(CC3SC(=O)NC3=O)cc2)nc1 (stereo unspecified) [Pioglitazone hydrochloride] | -1.77
41 | OCCOCCN1CCN(C2=Nc3ccccc3Sc3ccccc32)CC1 [Quetiapine hemifumarate] | 8.62
